As usually defined, the AC50 is the concentration at which the activity in the assay is half-maximal.

Inconclusive results are not listed. The source made the active and inactive calls. The calls were made as follows, unless noted: active = hit-call score of the fitted dose curve at least 0.9, where 1 is the maximum; inconclusive = response in the unintended direction; inactive = score below 0.9.

Assay [1] concerns the target Oxysterols receptor LXR-alpha (Homo sapiens) (UniProt Q13133). Nature of the assay: ATG_LXRa_TRANS: Attagene TRANS-FACTORIAL HepG2 Assay for human Liver X Receptor alpha (LXRa) (AID 2282980). Conditions: HepG2 Attagene TRANS reporter, LXRa transactivation. Put shortly: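 HepG2 cells were transiently transfected with multiplexed reporter units driven by chimeric LXRa–GAL4 fusion proteins, then dosed for 24 h. Reporter mRNA was quantified by RT-PCR, fluorescent labelling and capillary electrophoresis; gain of signal fitted against DMSO baseline.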

Assay [2] has as its target Hepatocyte nuclear factor 4-alpha (Homo sapiens) (UniProt P41235). Description: ATG_HNF4a_TRANS: Attagene TRANS-FACTORIAL HepG2 Assay for human Hepatocyte Nuclear Factor 4 alpha (HNF4a) (AID 2282982). Conditions: HepG2 HNF4a transactivation reporter, mRNA readout. Summed up: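 Cells used were human HepG2, transiently carrying GAL4-UAS reporter units read out against exogenous NR-GAL4 chimeras. Reporter transcript levels after 24 h dosing were quantified by fluorescent RT-PCR and capillary electrophoresis.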

Assay [3] in a line: ATG_M_06_TRANS: Attagene TRANS-FACTORIAL HepG2 Assay for M06 Transcription Factor (Internal Marker) (AID 2282983). Conditions: HepG2 Attagene TRANS M06 internal marker reporter. Summed up: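 HepG2 cells transiently transfected with multiplexed GAL4-UAS reporter transcription units; after 24 h compound exposure, reporter mRNA measured by RT-PCR, FAM-labelled primer extension, HpaI digestion and capillary electrophoresis. Gain-of-signal fitted versus DMSO baseline; background control readout.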

Assay [4] has as its target Transcriptional activator Myb (Homo sapiens) (UniProt P10242). Nature of the assay: ATG_Myb_CIS: Attagene CIS-FACTORIAL HepG2 Assay for human Myeloblastosis (Myb) Proto-Oncogene Transcription Factor (AID 2282986; active = hit-call score of the fitted dose curve at least 0.9, where 1 is the maximum; inactive = score below 0.9). The conditions noted are these: HepG2 Attagene CIS-FACTORIAL Myb reporter transcription; actives raise or lower the signal. Summed up: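 After 24 h of compound dosing, total RNA from transfected HepG2 cells is reverse-transcribed and the reporter sequences amplified, labeled and separated by capillary electrophoresis. Values come from bidirectional fitting against DMSO.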

The target in assay [5] is Nuclear respiratory factor 1 (Homo sapiens) (UniProt Q16656). Nature of the assay: ATG_NRF1_CIS: Attagene CIS-FACTORIAL HepG2 Assay for human Nuclear Respiratory Factor 1 (NRF1) Orphan Gene (AID 2282987; active = hit-call score of the fitted dose curve at least 0.9, where 1 is the maximum; inactive = score below 0.9). Conditions: HepG2 NRF1 cis-element reporter, Attagene multiplex; actives raise or lower the signal. Summed up: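 Measured: fluorescent reporter-specific RT-PCR products from transfected HepG2 cells, separated by capillary electrophoresis. Exposure lasted 24 h. Analysis used bidirectional curve fitting with DMSO as negative control.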
Chain of Nuclear respiratory factor 1 (Homo sapiens) (Q16656 whole entry, looked up): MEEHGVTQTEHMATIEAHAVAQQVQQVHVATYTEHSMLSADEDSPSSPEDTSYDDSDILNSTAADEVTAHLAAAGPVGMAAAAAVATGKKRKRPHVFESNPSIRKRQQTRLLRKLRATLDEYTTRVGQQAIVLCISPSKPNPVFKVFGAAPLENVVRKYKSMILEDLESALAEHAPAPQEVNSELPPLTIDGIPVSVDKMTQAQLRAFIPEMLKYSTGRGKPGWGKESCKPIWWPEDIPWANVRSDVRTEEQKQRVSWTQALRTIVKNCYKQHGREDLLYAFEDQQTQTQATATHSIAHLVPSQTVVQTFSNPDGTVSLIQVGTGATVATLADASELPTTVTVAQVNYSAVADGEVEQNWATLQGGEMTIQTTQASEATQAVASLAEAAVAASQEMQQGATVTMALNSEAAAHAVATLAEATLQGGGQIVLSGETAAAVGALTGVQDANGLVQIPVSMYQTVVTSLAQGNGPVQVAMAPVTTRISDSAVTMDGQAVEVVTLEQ

The nature of assay [6]: ATG_NFI_CIS: Attagene CIS-FACTORIAL HepG2 Assay for human Nuclear Factor I (NFI) (AID 2282989; active = hit-call score of the fitted dose curve at least 0.9, where 1 is the maximum; inactive = score below 0.9). Conditions: HepG2 cis-regulatory reporter, NFI response element transcription; actives raise or lower the signal. Summed up:
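Reporter transcripts were measured by RT-PCR with fluorescent primer extension and capillary electrophoresis 24 h post-treatment. HepG2 cells carried transiently transfected cis-regulated reporter constructs reporting endogenous factor activity; gain or loss fitted against DMSO baseline.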

Assay [7] deals with Oxysterols receptor LXR-beta (Homo sapiens) (UniProt P55055). Description: ATG_LXRb_TRANS: Attagene TRANS-FACTORIAL HepG2 Assay for human Liver X Receptor beta (LXRb) (AID 2282981). The conditions noted are these: HepG2 Attagene TRANS GAL4-LXRb reporter, mRNA. Put shortly: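 In this TRANS format, exogenous chimeric NR-Gal4 protein activity, not endogenous factors, drives reporter expression in transfected human HepG2 cells. Exposure lasted 24 h; reporter mRNA was read by fluorescent capillary electrophoresis.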
Chain of Oxysterols receptor LXR-beta (Homo sapiens) (P55055 whole entry, looked up, the tested form may be a part): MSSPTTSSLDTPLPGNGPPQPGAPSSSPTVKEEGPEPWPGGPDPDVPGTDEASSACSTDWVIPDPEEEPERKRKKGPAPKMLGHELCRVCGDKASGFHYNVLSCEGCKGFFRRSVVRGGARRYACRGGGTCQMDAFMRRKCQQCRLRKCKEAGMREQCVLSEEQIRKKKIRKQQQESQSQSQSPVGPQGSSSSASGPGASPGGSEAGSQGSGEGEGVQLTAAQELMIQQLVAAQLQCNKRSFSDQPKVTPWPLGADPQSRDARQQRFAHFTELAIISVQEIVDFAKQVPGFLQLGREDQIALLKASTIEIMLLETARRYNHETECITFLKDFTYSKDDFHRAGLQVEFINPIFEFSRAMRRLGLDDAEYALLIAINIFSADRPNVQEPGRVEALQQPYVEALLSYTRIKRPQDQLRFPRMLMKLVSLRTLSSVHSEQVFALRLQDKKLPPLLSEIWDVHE

A short description of assay [8]: ATG_M_32_TRANS: Attagene TRANS-FACTORIAL HepG2 Assay for M32 Transcription Factor (Internal Marker) (AID 2282984). Conditions: HepG2 Attagene TRANS M32 internal marker reporter. Put shortly: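 Human hepatoma HepG2, transient MRTU transfection, 24 h treatment. RNA → RT-PCR → fluorescent primer extension → HpaI digest (2 h, 37 C) → CE. Positive-direction fit vs DMSO.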

Assay [9] deals with Nuclear receptor subfamily 4 group A member 2 (Homo sapiens) (UniProt P43354). Nature of the assay: ATG_NURR1_TRANS: Attagene TRANS-FACTORIAL HepG2 Assay for human Nuclear Receptor Related Protein 1 (NURR1) (AID 2282985). The conditions noted are these: HepG2 Attagene TRANS reporter, mRNA readout. Put shortly: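 After 24 h chemical dosing, total RNA from transiently transfected HepG2 cells was reverse-transcribed and reporter cDNA PCR-amplified, FAM-labelled and analysed by capillary electrophoresis. Activity fitted in positive direction, DMSO as negative control.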
Chain of Nuclear receptor subfamily 4 group A member 2 (Homo sapiens) (P43354 whole entry, looked up): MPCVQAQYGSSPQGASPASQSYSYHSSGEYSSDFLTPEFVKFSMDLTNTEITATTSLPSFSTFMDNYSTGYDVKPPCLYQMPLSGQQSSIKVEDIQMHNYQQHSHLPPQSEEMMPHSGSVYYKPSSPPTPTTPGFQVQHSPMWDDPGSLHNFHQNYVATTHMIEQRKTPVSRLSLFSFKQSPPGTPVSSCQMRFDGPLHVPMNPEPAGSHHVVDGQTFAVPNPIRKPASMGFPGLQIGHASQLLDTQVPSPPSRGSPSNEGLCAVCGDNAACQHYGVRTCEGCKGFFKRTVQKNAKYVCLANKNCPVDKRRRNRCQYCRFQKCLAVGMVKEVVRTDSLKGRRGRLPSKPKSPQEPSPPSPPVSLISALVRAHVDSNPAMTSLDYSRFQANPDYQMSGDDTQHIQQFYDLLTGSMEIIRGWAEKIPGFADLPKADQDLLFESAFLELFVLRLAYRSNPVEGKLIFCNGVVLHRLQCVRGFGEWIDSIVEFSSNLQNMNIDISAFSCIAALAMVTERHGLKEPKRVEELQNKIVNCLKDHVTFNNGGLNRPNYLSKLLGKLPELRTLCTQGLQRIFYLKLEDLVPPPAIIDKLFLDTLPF

Chain of Transcriptional activator Myb (Homo sapiens) (P10242 whole entry, looked up): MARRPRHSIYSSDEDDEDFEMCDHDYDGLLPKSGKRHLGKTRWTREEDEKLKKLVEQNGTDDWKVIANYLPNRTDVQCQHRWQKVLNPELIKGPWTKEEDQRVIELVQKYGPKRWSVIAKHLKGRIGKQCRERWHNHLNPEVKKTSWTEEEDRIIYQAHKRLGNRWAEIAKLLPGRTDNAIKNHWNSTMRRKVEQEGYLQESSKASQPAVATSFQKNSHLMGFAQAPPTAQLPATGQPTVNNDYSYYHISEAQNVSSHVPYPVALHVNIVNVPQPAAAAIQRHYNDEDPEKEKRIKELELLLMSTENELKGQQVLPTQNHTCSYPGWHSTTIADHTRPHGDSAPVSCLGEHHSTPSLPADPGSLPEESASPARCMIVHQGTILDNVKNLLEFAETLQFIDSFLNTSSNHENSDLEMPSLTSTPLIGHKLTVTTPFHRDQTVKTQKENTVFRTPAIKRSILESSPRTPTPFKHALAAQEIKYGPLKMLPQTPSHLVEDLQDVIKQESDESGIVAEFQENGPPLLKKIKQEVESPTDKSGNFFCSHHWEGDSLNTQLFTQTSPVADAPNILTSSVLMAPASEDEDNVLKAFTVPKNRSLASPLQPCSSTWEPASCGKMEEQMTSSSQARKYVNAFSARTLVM
Chain of Hepatocyte nuclear factor 4-alpha (Homo sapiens) (P41235 whole entry, looked up, the tested form may be a part): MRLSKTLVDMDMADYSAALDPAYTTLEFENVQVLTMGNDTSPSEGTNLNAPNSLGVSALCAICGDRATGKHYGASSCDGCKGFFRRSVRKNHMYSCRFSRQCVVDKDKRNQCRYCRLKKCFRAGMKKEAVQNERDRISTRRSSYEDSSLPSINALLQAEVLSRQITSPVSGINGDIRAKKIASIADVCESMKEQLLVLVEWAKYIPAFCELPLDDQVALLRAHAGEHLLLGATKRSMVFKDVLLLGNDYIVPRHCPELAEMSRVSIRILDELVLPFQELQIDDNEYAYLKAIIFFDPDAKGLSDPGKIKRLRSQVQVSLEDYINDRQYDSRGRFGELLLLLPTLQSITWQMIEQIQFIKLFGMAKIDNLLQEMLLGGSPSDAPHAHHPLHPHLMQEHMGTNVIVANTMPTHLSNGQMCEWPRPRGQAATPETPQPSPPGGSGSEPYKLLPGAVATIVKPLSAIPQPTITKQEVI
Chain of Oxysterols receptor LXR-alpha (Homo sapiens) (Q13133 whole entry, looked up, the tested form may be a part): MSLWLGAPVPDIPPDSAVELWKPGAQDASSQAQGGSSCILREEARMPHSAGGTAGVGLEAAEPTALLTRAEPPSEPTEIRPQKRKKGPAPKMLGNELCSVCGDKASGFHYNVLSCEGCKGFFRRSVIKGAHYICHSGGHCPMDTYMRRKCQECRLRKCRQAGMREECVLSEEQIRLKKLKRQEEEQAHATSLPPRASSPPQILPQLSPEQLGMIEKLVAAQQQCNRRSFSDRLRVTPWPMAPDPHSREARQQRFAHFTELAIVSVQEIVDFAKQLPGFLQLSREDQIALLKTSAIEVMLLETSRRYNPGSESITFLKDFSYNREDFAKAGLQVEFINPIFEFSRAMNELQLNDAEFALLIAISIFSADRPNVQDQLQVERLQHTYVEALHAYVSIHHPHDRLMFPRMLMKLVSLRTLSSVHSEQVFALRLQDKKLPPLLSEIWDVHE

Take `Cc1ncc([N+](=O)[O-])n1CCO`: the outcome in assay [1], in assay [2], in assay [3], in assay [4], in [5] and in assay [6] was inactive.

For the compound `CC1=NN(c2ccc(S(=O)(=O)O)cc2)C(=O)C1`, the result in assay [1], in assay [7], in assay [8], in assay [4], in [5] and in assay [6] was inactive.

As to `CCCC(C)=O`, the call in assay [1], in [2], in assay [3], in assay [9], in assay [4] and in assay [5] was inactive. Besides, the compound was classed as inactive in assay [6].

For the compound `C=C(C)C(=O)OCCOC1CC2CC1C1C=CCC21` (centres undefined), the compound was called inactive in [1], in assay [2], in [3], in [8], in [9] and in [4]. Also, the compound was classed as inactive in assay [5] and in [6].

Regarding `CCC(=O)OCCOc1ccccc1`, the compound was classed as inactive in assay [1], in assay [7], in assay [3], in assay [8], in [9] and in assay [4]. Also, the compound was classed as inactive in assay [5] and in [6].

For the compound `C/C=C(\C)C(=O)OCCc1ccccc1`, the call in assay [1], in [2], in [3], in assay [4], in assay [5] and in assay [6] was inactive.

`CC(=O)C(C)O` (centres undefined): the compound was classed as inactive in assay [1], in assay [2], in assay [3], in assay [9], in assay [4] and in [5].

For the compound `O=CCc1ccccc1`, the outcome in assay [1], in assay [2], in assay [3], in assay [8], in [9] and in assay [4] was inactive. The compound was classed as inactive in [6].

With `CC(=O)OCCCc1ccccc1`, the outcome in assay [1], in assay [7], in [8], in [4], in assay [5] and in assay [6] was inactive.

On to `CS(=O)(=O)c1ccc(Cl)cc1`, for which the result in assay [1], in assay [7], in assay [3], in assay [8], in assay [4] and in [5] was inactive. The outcome in [6] was inactive.

As for `CC(Oc1cc(Cl)ccc1Cl)C(=O)O` (centres undefined), the compound was classed as inactive in assay [1], in assay [7], in assay [9], in assay [4], in assay [5] and in assay [6].

On to `CCOc1ccc(N=Nc2ccc(C=Cc3ccc(N=Nc4ccc(OCC)cc4)cc3S(=O)(=O)O)c(S(=O)(=O)O)c2)cc1`, for which the outcome in assay [1], in assay [2], in assay [3], in assay [8], in assay [4] and in assay [5] was inactive. Also, the compound was called inactive in [6].

As to `CC(=O)C1(C)CC2=C(CCCC2(C)C)CC1C` (centres undefined), the compound was called inactive in [1], in [7], in [4] and in assay [5]. Also, the AC50 in assay [6] is 187 µM (active).

Consider `Nc1ccc2c(O)cc(S(=O)(=O)O)cc2c1`, for which the result in assay [1], in assay [2], in assay [3], in [9], in assay [4] and in [5] was inactive. Besides, the compound was called inactive in assay [6].

For `CCCC(=O)c1ccccc1`, the outcome in assay [1], in assay [7], in assay [3], in assay [8], in assay [4] and in [6] was inactive.

`CCCC(C)C(O)CC` (centres undefined): the call in assay [1], in [7], in [9], in [4] and in assay [5] was inactive.

As to `CC1(C)CCC[C@]2(C)[C@H]3CCO[C@]3(C)CC[C@@H]12`, the compound was classed as inactive in [1], in assay [3], in assay [8], in assay [4], in [5] and in assay [6].

With `CN1CCOCC1`, the result in assay [1], in [8], in assay [4] and in assay [5] was inactive.

`CCCCCCCCCC(C)C=O` (centres undefined): the compound was classed as inactive in [1], in assay [8], in assay [4], in [5] and in assay [6].

In the case of `COC(CC(C)CCCC(C)(C)O)OC` (centres undefined), the call in assay [1], in [2], in [4] and in [6] was inactive.

On to `CCCCCCOC(=O)CCC`, for which the call in assay [1], in assay [3], in assay [4], in assay [5] and in assay [6] was inactive.

For `CC(=O)NCCO`, the compound was called inactive in [1], in assay [2], in [8] and in assay [4].

`CCOCCOCCOCC`: the compound was classed as inactive in assay [1], in assay [2], in [8], in assay [9], in assay [4] and in assay [5].

In the case of `O=C(O)CCCCCCCCCCCC(=O)O`, the compound was called inactive in assay [1], in assay [4] and in [6].

In the case of `OCC(O)c1ccccc1` (centres undefined), the compound was classed as inactive in [1], in assay [9], in assay [4], in assay [5] and in [6].

As for `CN(C)c1cccc(O)c1`, the compound was classed as inactive in [1], in assay [8], in assay [9], in assay [4], in assay [5] and in assay [6].

As to `CCCCSCCCC`, the outcome in [1], in assay [3], in assay [8], in [4], in assay [5] and in [6] was inactive.

Regarding `C=C(C)C(=O)OCCOCCOCCOC(=O)C(=C)C`, the compound was called inactive in assay [1], in assay [8], in [4] and in assay [6].

For `COCCOC(=O)c1ccccc1C(=O)OCCOC`, the compound was classed as inactive in assay [7], in assay [2], in assay [3], in [4], in [5] and in [6].

For `CCCCCC(C)=O`, the call in assay [1], in assay [3], in assay [8], in assay [4] and in assay [5] was inactive.

With `COc1ccccc1N=Nc1c(S(=O)(=O)O)cc2cc(S(=O)(=O)O)cc(NC(C)=O)c2c1O`, the compound was called inactive in [1], in assay [3], in [8], in assay [9] and in assay [4].

As to `CCCCCCC(CO)CCCC` (centres undefined), the call in assay [1], in assay [2], in assay [8], in assay [9], in assay [4] and in [5] was inactive. Further, the outcome in assay [6] was inactive.

The values above are taken from PubChem BioAssay (EPA / NIEHS).
